# Laboratory results reported in PubChem BioAssay (NCI).
# Where “and” joins values, the source holds several entries; their conditions need not be identical. Identical values can stand only once. The panel holds about 83,000 compounds, 20% with a hit somewhere; the sample as a whole holds those more often.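 Percent growth is the endpoint: 0 to 100 indicates growth inhibition (40 means 60% inhibition), 0 means no net growth, and negative values indicate cell death.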 A number with no mark means an inactive call. Calls of active or inactive are those of the source. Rule for the calls: active = growth percent below 10; inactive = the rest.
# Key:
# Test in all cases: NCI-60 one-dose screen, 48 h (100 = growth as untreated, 0 = no growth, -100 = all killed)
# SK-MEL-2 melanoma = tested on: SK-MEL-2 melanoma
# EKVX NSCLC = conditions: 10 µM unless noted
# SN12C renal = tested on: SN12C renal
# UO-31 renal = tested on: UO-31 renal
# TK-10 renal = tested on: TK-10 renal
# ACHN renal = tested on: ACHN renal
# CAKI-1 renal = tested on: CAKI-1 renal
# A498 renal = tested on: A498 renal
# CCRF-CEM leukemia = conditions: 10 µM unless noted
# MOLT-4 leukemia = tested on: MOLT-4 leukemia
# SR leukemia = conditions: 10 µM unless noted
# RPMI-8226 leukemia = tested on: RPMI-8226 leukemia
# OVCAR-8 ovarian = conditions: 10 µM unless noted
# OVCAR-5 ovarian = conditions: 10 µM unless noted
# OVCAR-4 ovarian = tested on: OVCAR-4 ovarian
# IGROV1 ovarian = tested on: IGROV1 ovarian
# HS 578T breast = tested on: HS 578T breast
# NCI/ADR-RES ovarian = tested on: NCI/ADR-RES ovarian
# SK-OV-3 ovarian = conditions: 10 µM unless noted
# OVCAR-3 ovarian = tested on: OVCAR-3 ovarian
structure (smiles),measurement,setting,value
Cn1c2ccccc2c2nnc(N/N=C/c3ccccn3)nc21,growth,SK-MEL-2 melanoma; 10 µM unless noted,51.3%
same,growth,EKVX NSCLC,-11.9% (active)
same,growth,SN12C renal; 10 µM unless noted,12.3%
same,growth,UO-31 renal; 10 µM unless noted,4.82% (active)
same,growth,TK-10 renal; 10 µM unless noted,-18.9% (active)
same,growth,ACHN renal; 10 µM unless noted,-4.67% (active)
same,growth,CAKI-1 renal; 10 µM unless noted,-21.1% (active)
same,growth,A498 renal; 10 µM unless noted,34.5%
same,growth,CCRF-CEM leukemia,-37.2% (active)
same,growth,MOLT-4 leukemia; 10 µM unless noted,-21.7% (active)
same,growth,SR leukemia,8.61% (active)
same,growth,RPMI-8226 leukemia; 10 µM unless noted,-14.2% (active)
same,growth,OVCAR-8 ovarian,23.9%
same,growth,OVCAR-5 ovarian,40.6%
same,growth,OVCAR-4 ovarian; 10 µM unless noted,24.4%
same,growth,IGROV1 ovarian; 10 µM unless noted,4.97% (active)
same,growth,HS 578T breast; 10 µM unless noted,53.7%
same,growth,NCI/ADR-RES ovarian; 10 µM unless noted,6.51% (active)
Cc1ccc2nc(-[n+]3cc4ccccc4cc3C)ccc2c1,growth,SK-MEL-2 melanoma; 10 µM unless noted,39.5%
same,growth,EKVX NSCLC,62%
same,growth,SN12C renal; 10 µM unless noted,13.2%
same,growth,UO-31 renal; 10 µM unless noted,88.8%
same,growth,TK-10 renal; 10 µM unless noted,81.9%
same,growth,ACHN renal; 10 µM unless noted,103%
same,growth,CAKI-1 renal; 10 µM unless noted,103%
same,growth,A498 renal; 10 µM unless noted,52.5%
same,growth,CCRF-CEM leukemia,40%
same,growth,MOLT-4 leukemia; 10 µM unless noted,44.7%
same,growth,SR leukemia,33.2%
same,growth,RPMI-8226 leukemia; 10 µM unless noted,15.1%
same,growth,OVCAR-8 ovarian,33.6%
same,growth,SK-OV-3 ovarian,38.3%
same,growth,IGROV1 ovarian; 10 µM unless noted,46.4%
same,growth,OVCAR-3 ovarian; 10 µM unless noted,44.6%
same,growth,HS 578T breast; 10 µM unless noted,67.3%
same,growth,NCI/ADR-RES ovarian; 10 µM unless noted,109%
Cc1ccc2nc(C[n+]3ccc4ccccc4c3)ccc2c1,growth,SK-MEL-2 melanoma; 10 µM unless noted,78.8%
same,growth,EKVX NSCLC,72.2%
same,growth,SN12C renal; 10 µM unless noted,39.3%
same,growth,UO-31 renal; 10 µM unless noted,85.7%
same,growth,TK-10 renal; 10 µM unless noted,95%
same,growth,ACHN renal; 10 µM unless noted,101%
same,growth,CAKI-1 renal; 10 µM unless noted,98.3%
same,growth,A498 renal; 10 µM unless noted,81%
same,growth,CCRF-CEM leukemia,52.6%
same,growth,MOLT-4 leukemia; 10 µM unless noted,71.9%
same,growth,SR leukemia,62.8%
same,growth,RPMI-8226 leukemia; 10 µM unless noted,30.5%
same,growth,OVCAR-8 ovarian,57.8%
same,growth,OVCAR-5 ovarian,79.7%
same,growth,SK-OV-3 ovarian,70%
same,growth,IGROV1 ovarian; 10 µM unless noted,59.7%
same,growth,OVCAR-3 ovarian; 10 µM unless noted,52.8%
same,growth,NCI/ADR-RES ovarian; 10 µM unless noted,104%
COC(=O)c1nc(=S)[nH]c(C(=O)OC)c1C(=O)c1ccccn1,growth,SK-MEL-2 melanoma; 10 µM unless noted,24.9%
same,growth,EKVX NSCLC,34.9%
same,growth,SN12C renal; 10 µM unless noted,39.1%
same,growth,UO-31 renal; 10 µM unless noted,11.7%
same,growth,TK-10 renal; 10 µM unless noted,47.6%
same,growth,ACHN renal; 10 µM unless noted,10.2%
same,growth,CAKI-1 renal; 10 µM unless noted,15%
same,growth,A498 renal; 10 µM unless noted,145%
same,growth,CCRF-CEM leukemia,10.7%
same,growth,MOLT-4 leukemia; 10 µM unless noted,2.29% (active)
same,growth,SR leukemia,-3.79% (active)
same,growth,RPMI-8226 leukemia; 10 µM unless noted,52.8%
same,growth,OVCAR-8 ovarian,20.6%
same,growth,OVCAR-4 ovarian; 10 µM unless noted,25.3%
same,growth,IGROV1 ovarian; 10 µM unless noted,24.5%
same,growth,OVCAR-3 ovarian; 10 µM unless noted,34.5%
same,growth,HS 578T breast; 10 µM unless noted,70.1%
same,growth,NCI/ADR-RES ovarian; 10 µM unless noted,7.03% (active)
O=C(O)C1C2CC3C(OC(=O)C31)C2Br (stereo not given),growth,SK-MEL-2 melanoma; 10 µM unless noted,95.8% and 105%
same,growth,EKVX NSCLC,106% and 95.6%
same,growth,SN12C renal; 10 µM unless noted,95.2% and 103%
same,growth,UO-31 renal; 10 µM unless noted,91.4% and 97.2%
same,growth,TK-10 renal; 10 µM unless noted,88.7% and 100%
same,growth,ACHN renal; 10 µM unless noted,96% and 100%
same,growth,CAKI-1 renal; 10 µM unless noted,102% and 101%
same,growth,A498 renal; 10 µM unless noted,103% and 64.4%
same,growth,CCRF-CEM leukemia,89.3% and 107%
same,growth,MOLT-4 leukemia; 10 µM unless noted,96.8% and 106%
same,growth,SR leukemia,97.3% and 101%
same,growth,RPMI-8226 leukemia; 10 µM unless noted,102% and 106%
same,growth,OVCAR-8 ovarian,97.8% and 100%
same,growth,OVCAR-4 ovarian; 10 µM unless noted,114% and 89.8%
same,growth,IGROV1 ovarian; 10 µM unless noted,103% and 114%
same,growth,OVCAR-3 ovarian; 10 µM unless noted,110% and 106%
same,growth,HS 578T breast; 10 µM unless noted,93.4% and 95.7%
same,growth,NCI/ADR-RES ovarian; 10 µM unless noted,103% and 100%
O=C(Nc1cccc(Br)c1)Oc1cccc2cccnc12,growth,SK-MEL-2 melanoma; 10 µM,85.8%
same,growth,SK-MEL-2 melanoma; 100 µM,9.32% (active)
same,growth,EKVX NSCLC,-17.3% [100 µM] (active)
same,growth,SN12C renal; 10 µM,99.4%
same,growth,SN12C renal; 100 µM,-26.1% (active)
same,growth,UO-31 renal; 10 µM,98.6%
same,growth,UO-31 renal; 100 µM,26%
same,growth,TK-10 renal; 10 µM,118%
same,growth,TK-10 renal; 100 µM,112%
same,growth,ACHN renal; 10 µM,103%
same,growth,ACHN renal; 100 µM,15.4%
same,growth,CAKI-1 renal; 10 µM,94.4%
same,growth,CAKI-1 renal; 100 µM,67.9%
same,growth,A498 renal; 10 µM,97.5%
same,growth,A498 renal; 100 µM,98.6%
same,growth,CCRF-CEM leukemia,14.4% [100 µM]
same,growth,MOLT-4 leukemia; 10 µM,115%
same,growth,MOLT-4 leukemia; 100 µM,-0.787% (active)
same,growth,RPMI-8226 leukemia; 10 µM,99.2%
same,growth,RPMI-8226 leukemia; 100 µM,1.75% (active)
same,growth,OVCAR-4 ovarian; 10 µM,80.7%
same,growth,OVCAR-4 ovarian; 100 µM,-4.65% (active)
same,growth,IGROV1 ovarian; 10 µM,106%
same,growth,IGROV1 ovarian; 100 µM,6.09% (active)
same,growth,OVCAR-3 ovarian; 10 µM,119%
same,growth,OVCAR-3 ovarian; 100 µM,-74.7% (active)
same,growth,HS 578T breast; 10 µM,110%
same,growth,HS 578T breast; 100 µM,79.3%
same,growth,NCI/ADR-RES ovarian; 10 µM,103%
same,growth,NCI/ADR-RES ovarian; 100 µM,4.89% (active)
